In PubChem BioAssay (NCATS):
Records with an inconclusive call do not appear. Active and inactive are the calls of the source. Calls follow the shape of the dose curve; as a rule, active = well fitted inhibition curve with a large enough effect; inconclusive = small, poorly fitted or top-dose-only effect; inactive = flat fitted curve, though single readings scatter.

Each compound was assayed against Aldehyde dehydrogenase, mitochondrial (Homo sapiens) (UniProt P05091) (assay: qHTS for Inhibitors of the Aldehyde Dehydrogenase Family (ALDH2) Primary screen (AID 2061308;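 also: plate controls were vehicle for no effect and reference inhibitor for full effect; nearly all actives have a fitted effect of over 55% in size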)). Conditions: ALDH2 enzyme inhibition qHTS, 1536-well; series mostly up to 56 µM; activity change, negative = inhibition: at the top concentration.

Compound | activity change, negative = inhibition
CCCn1c(-c2ccc(F)cc2)nc2c(NCCN3CCSCC3)nc(C)nc21 | 14.5% (inactive)
CCn1c(-c2nonc2N)nc2c(C#CCO)ncc(OCCCN)c21 | 2.66% (inactive)
CC1(C)CC[C@]2(C(=O)OC3OC(CO)C(O)C(O)C3O)CC[C@]3(C)C(=CCC4[C@@]5(C)CC[C@H](OC6OC(C(=O)O)C(O)C(O)C6O)C(CO)(CO)C5CC[C@]43C)[C@@H]2C1 (stereo not given in full) | 6.71% [at 16.9 µM] (inactive)
Cc1ccc(OCCn2c(CCNC(=O)c3ccc4ccccc4c3)nc3ccccc32)cc1 | 2.47% (inactive)
N#Cc1nc(-c2cccc3ccccc23)oc1N | 3.95% (inactive)
CCN1CCC[C@@H]1CNC(=O)c1ccc2c(c1)NC(=O)/C(=C/c1ccccc1F)S2 | 13.9% (inactive)
CCCn1c(C)nc2c(NCCCN(CCO)CCO)nc(C)nc21 | 2.31% (inactive)
O=C(Cn1cc(CNC(=O)C2CCCCC2)nn1)Nc1cc(C(F)(F)F)ccc1Cl | 6.75% (inactive)
Cc1cc2c(s1)c1cnn(Cc3ccc(C)c(F)c3F)c(=O)c1n2C | 1.68% (inactive)
O=C1CCCC2=C1C(c1ccncc1)N=C(Nc1nc3ccccc3o1)N2 (stereo not given) | -25.1% (inactive)
Cc1noc(C)c1-c1ccc2ncnc(NCC3CCCCN3C)c2c1 (stereo not given) | 6.46% (inactive)
Oc1ccc(CCc2ccccc2)c2cccnc12 | 0.919% (inactive)
CC(=O)O[C@H]1C(=O)[C@@]2(C)[C@H]([C@H](OC(=O)c3ccccc3)[C@]3(O)C[C@H](OC(=O)[C@H](O)[C@@H](NC(=O)c4ccccc4)c4ccccc4)C(C)=C1C3(C)C)[C@]1(OC(C)=O)CO[C@@H]1C[C@@H]2O | -0.734% [at 16.9 µM] (inactive)
C=CCc1cccc(CNc2ccc(S(=O)(=O)Nc3nccs3)cc2)c1O | 4.99% (inactive)
Cc1cc2c(s1)c1cnn(Cc3ccccc3Br)c(=O)c1n2C | -5.61% (inactive)
Cc1cc(N2C(=O)c3ccccc3C2=O)no1 | -11% (inactive)
COc1cccc(C2c3c(ncn(-c4ccc(C(C)(C)C)cc4)c3=N)Oc3ccc4ccccc4c32)c1 (stereo not given) | 7.1% (inactive)
Cc1ccc(S(=O)(=O)Nc2ccc(OC(F)(F)F)cc2C(=O)Nc2nc(-c3ccccc3)cs2)cc1 | 4.21% (inactive)
COc1ccc2c(c1)Oc1ncn(CCN3CCOCC3)c(=N)c1C2c1ccc(OC)c(OC)c1 (stereo not given) | -17.5% (inactive)
CCOc1ccc(CCNC(=O)c2cccc(C(=O)c3ccccc3)c2)cc1OCC | -8.31% (inactive)

Compound | activity change, negative = inhibition
CCN(CC)CCCC(C)n1c(-c2ccccc2)nc2c(NCc3ccccc3)nc(C)nc21 (stereo not given) | 3.48% (inactive)
COc1cc(Cl)ccc1C(=O)Nc1nc(-c2ccccc2)cs1 | 9.05% (inactive)
O=C1c2ccccc2C(=O)N1c1nccs1 | -15.1% (inactive)
N#Cc1c(-c2ccco2)no[n+]1[O-] | -4.77% (inactive)
O=S(=O)(c1ccc(Br)cc1)N1CCN(S(=O)(=O)c2ccc3c(c2)OCCO3)CC1 | 15.8% (inactive)
COc1ccc2nc(-c3ccc(F)cc3Cl)sc2c1 | -16.5% (inactive)
CCCn1ncc(CN2CCCC(C(=O)c3cccc(OC(C)C)c3)C2)c1C (stereo not given) | 3.08% (inactive)
O=C(NCc1ccccc1)Nc1nnc(-c2ccncc2)s1 | 9.84% (inactive)
Oc1cccc2cc(-c3ccncc3)cnc12 | 16.8% (inactive)
CC(=O)O[C@@H]1c2c3c(cc(O)c2C(=O)O[C@@H]1C)O[C@@]1(C)[C@@H](O)C[C@H]2C(C)(C)C(=O)C=C[C@]2(C)[C@@H]1C3 | -4% [at 28 µM] (inactive)
CC(C)(C)OC(=O)Cc1nnc(-c2nc3ccccc3[nH]2)o1 | 5.7% (inactive)
CCOc1cc(C)c(Cl)cc1S(=O)(=O)n1cnc2ccccc21 | 1.65% [at 28 µM] (inactive)
O=C(Cc1ccc(Cl)c(Cl)c1)Nc1ccc([S+](=O)([O-])Nc2ccccn2)cc1 | -5.87% (inactive)
Cc1ccc(OCCn2c(CCNC(=O)c3ccccn3)nc3ccccc32)cc1 | -19.9% (inactive)
O=C(Nc1ccc(-c2nc3ccccc3[nH]2)cc1)Nc1ccc2occc2c1 | 9.28% (inactive)
O=S(=O)(c1ccccc1)N1CCN(c2nccc(-c3cccs3)n2)CC1 | 0.84% (inactive)
Cc1ccc(NS(=O)(=O)c2ccccc2C(=O)Nc2nc(-c3ccccc3)cs2)cc1 | 19.5% (inactive)
Fc1cccc(CNc2ncnc3ccc(-c4cccc(Cl)c4)cc23)c1 | -2.97% (inactive)
CS(=O)(=O)c1ccc(C(=O)OCC#CCSc2nnc(-c3cccc4ccccc34)o2)cc1 | -0.623% (inactive)
Cc1cn([C@H]2C[C@H](N[S+](=O)([O-])c3ccc4c(c3)OCCO4)[C@@H](CO)O2)c(=O)[nH]c1=O | 7.89% (inactive)
